In the library only some 7.5% were active in any assay of this set; here they are far more common.
FMDV inh: blocks foot and mouth disease virus; 410,000 compounds, 1.2% hits; Potency, µM (titrated, usually from 57.9 µM), inactives show top-dose activity change, negative = inhibition, hits mostly inhibitors; FMDV antiviral cell-based qHTS; AID 1159524; calls by dose curve; tested in HEK293T cells; note: read-out not given here; potency is the fitted concentration of half-maximal effect; nearly all actives have a fitted effect of over 45% in size
FBPA Giardia inh: Giardia lamblia aldolase inhibition; purified Giardia FBPA; AID 2451; 290,000 compounds, 0.71% hits; Potency, µM (titrated, usually from 59.6 µM), inactives show top-dose activity, negative = inhibition, actives largely listed as inhibitors; note: potency is the fitted concentration of half-maximal effect; nearly all actives have a fitted effect of over 55% in size
Target sequence (A8B2U2 whole entry, looked up): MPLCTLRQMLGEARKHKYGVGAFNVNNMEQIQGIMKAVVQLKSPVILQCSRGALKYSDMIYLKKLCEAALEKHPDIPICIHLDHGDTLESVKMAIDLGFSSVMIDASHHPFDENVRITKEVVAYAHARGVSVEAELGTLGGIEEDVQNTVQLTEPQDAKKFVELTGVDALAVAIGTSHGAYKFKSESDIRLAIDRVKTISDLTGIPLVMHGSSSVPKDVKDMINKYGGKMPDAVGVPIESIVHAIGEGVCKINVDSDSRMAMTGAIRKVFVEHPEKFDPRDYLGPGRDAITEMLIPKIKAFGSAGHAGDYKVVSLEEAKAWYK
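40 nM FBPA preincubated 10 min at RT with compound (up to 57.5 uM final), then substrate plus GAPDH/TPI/NAD/arsenate coupling and diaphorase/resazurin added. Fluorescence read after 20 min at RT, 525/598 nm.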
HCMV antiviral: inhibitors of human cytomegalovirus. activity change, negative = inhibition, % at 57.5 µM. AID 1259415. 410,000 compounds, 4.5% hits. HFF cells, HCMV-luciferase reporter, 72 h; stronger effect = lower value; in the data active = activity change below about -60%; inconclusive = no clear call, values can overlap the other calls; inactive = above about -39%
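Luciferase read-out from HCMV-luciferase-infected HFFs (MOI 1 PFU/cell) 72 h post infection at 37C; compounds added after 16 h cell attachment; activity normalized between buffer-only basal and Salinomycin (10uM) inhibitor controls.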
Vaccinia mCherry: vaccinia inhibition (mCherry reporter); Vaccinia virus mCherry reporter infection, fluorescence; Potency, µM (highest dose often 36.5 µM), without a hit: at the highest dose activity change, negative = inhibition, hits mostly inhibitors; 310,000 compounds, 0.63% hits; AID 720579; calls by dose curve; tested in A549 cells; note: potency is the fitted concentration of half-maximal effect; nearly all actives have a fitted effect of over 35% in size
VACV Venus inh: vaccinia inhibition (Venus reporter) | Vaccinia virus Venus reporter expression, fluorescence | Potency, µM (series often up to 36.5 µM), for the others: top-dose activity change, negative = inhibition, hits mostly inhibitors | 330,000 compounds, 0.46% hits | AID 720580; calls by dose curve; tested in A549 cells; note: potency is the fitted concentration of half-maximal effect; nearly all actives have a fitted effect of over 30% in size
HCV inhibitor: HCV inhibition | Huh7.5.1 HCVcc-Cre infection, luciferase reporter, 44 h | Potency, µM (doses to about 41.8 µM), for inactives: top-dose activity change, negative = inhibition, most hits filed as inhibitors | 340,000 compounds, 3.4% hits | AID 651820; note: potency is the fitted concentration of half-maximal effect
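Infectious HCV cell culture screen: compound-treated cells (1,000/well, pre-plated 4 h) are infected with HCVcc-Cre at roughly 0.5 moi and grown 44 h. Infection is quantified by luciferase signal after 15 min substrate incubation at room temperature.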
Starred values were filed as active, the others as inactive; i = inactive; u = inconclusive; x = not tested or not shown; ! = a repeat was not active; [ ] = another dose, or the depositor's remark. Unless noted, calls come from the whole dose curve; as a rule, active = well fitted curve in the direction sought with a large enough effect; inconclusive = small, poorly fitted or top-dose-only effect, or another doubt; inactive = no such curve, though single readings can be large; an effect the other way counts as inactive or inconclusive. % is set by controls: 0 for no effect and ±100 for the full control effect.

SMILES | FMDV inh | FBPA Giardia inh | HCMV antiviral | Vaccinia mCherry | VACV Venus inh | HCV inhibitor
Cc1ccsc1C=Nc1ccc(O)cc1 | -21% | 5.6µM* | x | -8% | 6% | 8%
COc1ccc(Nc2nc(C)cc(C)c2C#N)c(OC)c1 | -2% | 12% | 34 | i | -8% | u
O=C(Nc1ccc2c(c1)OCO2)c1ccccn1 | 61% | x | 58 | x | x | -7%
COc1ccc(CCNC(=S)N2CCN(S(=O)(=O)c3ccc(C)cc3)CC2)cc1 | 7% | x | -98* | -9% | u | u
COc1ccc(NC(=O)Cc2ccccc2)cn1 | 14% | 2% | -30 | -3% | 2% | 16%
Cc1ccc(/C=N/N=C2\SCC(=O)N2CC2CC2)cc1 | 1% | -4% | -12 | -16% | u | 12%
CC1CCCCN1Cc1c(O)ccc2c(=O)c(-c3nc4ccccc4s3)c(N)oc12 (stereo not given) | u | 15% | -16 | -13% | -16% | 10µM*
COc1ccc(-c2cc(C(F)(F)F)n3nc(C(=O)N4CCCCC4)cc3n2)cc1OC | -23% | 13% | -36 | -21% | -13% | u
CN(CCOc1ccc(Cl)cc1)C(=O)c1cccc(S(=O)(=O)N2CCN(c3ccc(F)cc3)CC2)c1 | u | x | x | u | u | 2.8µM*
CN(C)C=Nc1c(C(=O)c2ccccc2)sc2nccc(N(C)C)c12 | -9% | -1% | -75* | i | -15% | u
C/C(=N\O)c1ccc2c(c1)OCCO2 | 2% | 3% | 0 | 1% | -16% | 6%
COc1ccc2[nH]c3c(c(=O)c2c1)CCCC3 | 3% | x | -26 | i | -2% | x
COc1ccc(OC)c(N2C(=O)CC(Cc3cc(C)cc(C)c3)C2=O)c1 (stereo not given) | u | 3% | 23 | i | -14% | 3.5µM*
O=C(O)C1C(c2ccccc2)C(C(=O)OCCCO)C1c1ccccc1 (stereo not given) | 18% | 10% | 21 | x | x | 27%
Cc1ccc([N+](=O)[O-])cc1S(=O)(=O)NCC1COc2ccccc2O1 (stereo not given) | 12% | 17% | -68* | x | x | u
NC(=O)c1c(-c2ccc(Cl)cc2Cl)csc1NC(=O)Cc1ccccc1 | u | 0% | -65* | -17% | u | u
Nc1ncnc2c1ncn2[C@@H]1O[C@H](CO)C[C@H]1O | -7% | x | -3 | -15% | -10% | 10µM*
CCn1c(CNc2ccc(Cl)cc2)nnc1SCCN1CCCCC1 | -19% | 5% | -106* | x | -8% | u
CC1=NN(c2nc(-c3ccc(C)cc3)cs2)C(=O)C1N=Nc1ccc(C(N)=O)cc1 (stereo not given) | -28% | 0% | u | u | -1% | 2.8µM*
CCN(CC)S(=O)(=O)c1ccc(-c2nnc(SCC(=O)c3ccc(OC)cc3)o2)cc1 | u | 8% | -33 | -5% | -2% | -9%
CCC[C@H]1[C@H](N(C)Cc2ccccc2)CC[C@@]23CCCN2C(=O)CCC[C@@H]13 | x | x | 15 | x | x | x
Cc1cccc(N2CCN(C(=O)CNC(=O)c3cccc([N+](=O)[O-])c3)CC2)c1C | u | -6% | -64* | -9% | -5% | 11µM*
Cc1cccc(NC(=O)C2CCCN2S(=O)(=O)c2ccc3nc(-c4ccccc4)[nH]c3c2)c1 (stereo not given) | -26% | x | -27 | -15% | -10% | x
COc1ccc(C(=O)N2CCN(Cc3ccc4c(c3)OCO4)CC2)cc1OC | u | -20% | u | x | x | u
NC(N)=Nc1nc(-c2ccccc2)c2ccccc2n1 | -11% | -2% | -95* | -21% | u | -26%
SMILES | FMDV inh | FBPA Giardia inh | HCMV antiviral | Vaccinia mCherry | VACV Venus inh | HCV inhibitor
COCCNC(=O)[C@@]1(Cc2ccccc2)C=C[C@@H](C)N1C(=O)OC | x | 0% | x | x | x | x
CC(CNC(=O)CN1C(=O)NC2(CCCCC2)C1=O)c1ccccc1 (stereo not given) | -10% | x | 0 | -25% | -13% | 11%
Cc1cc2nc(NCCCO)n(CC(=O)c3cc(C(C)(C)C)c(O)c(C(C)(C)C)c3)c2cc1C | 0% | x | -13 | u | 10µM* | u
Cc1cc(C(=O)CS(=O)(=O)c2ccc(Cl)cc2)cc(C)c1O | 10% | -5% | 18 | x | x | 11µM*
Cc1ccc(S(=O)(=O)N2CCCCC2)cc1NC(=O)CCCOc1ccccc1 | -10% | x | -6 | -22% | 0% | 10µM*
COc1ccc(-n2nc3cc(C)c(N)c(Br)c3n2)cc1 | 19% | 7.1µM* | 55 | i | -5% | u
c1cncc(-c2nc(N3CCCCCC3)c3ccccc3n2)c1 | u | 13% | -31 | -16% | -21% | u
CCN(CC)C(=O)CSc1nc2c(sc(=S)n2-c2ccccc2)c(=O)n1Cc1ccco1 | u | -1% | -67* | x | x | 10µM*
C/C=C/C(=O)OCC(=O)Nc1ccc(SC(F)F)cc1 | 9% | -1% | -76* | -20% | -15% | 15%
CCN(C(=O)c1cc(S(=O)(=O)N2CCc3ccccc32)cn1C)c1cccc(C)c1 | -5% | x | -74* | -14% | -10% | x
O=C(NCCc1cn2ccccc2n1)c1cc(COc2ccc3ncccc3c2)on1 | 11µM* | -4% | -76* | u | -15% | 2.5µM*
CCCCCN(C(=O)CCC(=O)OCc1cccc(F)c1)c1c(N)n(CCCC)c(=O)[nH]c1=O | -12% | x | -38 | 0% | -15% | 11%
Cc1ccc(-n2nc3c(N4CCCC(C(=O)NCc5ccccc5C)C4)nnc(C)c3c2C)cc1 (stereo not given) | 11% | x | -64* | u | u | x
CON(C)C(=O)C[C@@H]1C[C@H](OC(=O)c2ccc([N+](=O)[O-])cc2)CN1C(=O)OC(C)(C)C | -14% | x | -7 | -12% | -11% | -20%
Cc1cc(C(=O)CSc2nc(N)cc(=O)[nH]2)c(C)n1CC1CCCO1 (stereo not given) | u | x | -9 | -19% | 0% | u
Cc1noc(-c2ccc(N3CCC(C)CC3)c([N+](=O)[O-])c2)n1 | 27% | x | 79 | 1% | 0% | x
COC(=O)/C=C1\N/C(=N\c2nc(C)cc(C)n2)N(c2ccccc2)C1=O | u | u | 33 | -11% | -8% | 3%
CN(Cc1cnc2nc(N)nc(N)c2n1)c1ccc(C(=O)N[C@@H](CCC(=O)O)C(=O)O)cc1 | u | 4% | -99* | 1µM*! | 3.2µM* | u
CCC(CO)Nc1ccn2nc(-c3cccc(Cl)c3)cc2n1 (stereo not given) | 23% | x | 114 | -11% | -7% | x
CCc1c(-c2ccc(Cl)cc2)ncn1CCc1ccccc1OC | x | x | -23 | x | x | x
Cc1nn(CCC(=O)NCc2cccc(Br)c2)c(=O)c2nn(-c3ccccc3)c(C)c12 | -9% | x | -8 | -19% | -16% | x
CCOc1ccc(NC(=O)NCc2ccc3c(c2)CCN3C(C)=O)cc1 | -23% | x | -3 | i | -9% | x
O=C(CCl)NC1CCCc2ccccc21 (stereo not given) | u | -1% | -109* | u | u | 13%

Assay outcomes as filed in PubChem.
